PubChem BioAssay AID1745853 (National Center for Advancing Translational Sciences (NCATS), 2022)
Several values for one entry are separate records, joined by “and”; a condition that tells them apart may be missing. Equal values may be shown once. Screen size: about 25,000 compounds; about 970 (3.9%) were called active. About 8% were inconclusive and are not listed. How the calls were made is not given here. Many of the other results were omitted from the sample, so actives are more common in it than they were.

Columns and labels:
Experiment in all cases: Primary Screen for Target Class Profiling of Small Molecule Inhibitors of Methyltransferases
[1] = target: Catechol O-methyltransferase (Homo sapiens) (UniProt P21964); details: purified enzyme, MTase-Glo SAH luminescence; activity change, negative = inhibition: at 40 µM, stronger effect = lower value; outcome: 40 uM
Chain of Catechol O-methyltransferase (Homo sapiens) (P21964 whole entry, looked up): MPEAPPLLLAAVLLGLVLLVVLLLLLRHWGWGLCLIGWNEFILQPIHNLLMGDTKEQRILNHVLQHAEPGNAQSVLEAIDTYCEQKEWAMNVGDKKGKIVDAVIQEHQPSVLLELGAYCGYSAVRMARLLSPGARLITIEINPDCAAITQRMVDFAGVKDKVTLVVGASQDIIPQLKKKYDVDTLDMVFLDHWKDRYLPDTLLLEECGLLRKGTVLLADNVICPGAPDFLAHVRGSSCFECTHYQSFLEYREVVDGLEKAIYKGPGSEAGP
Description: (§1) PI: Matthew D. Hall Ph.D. and Quinlin M. Hanson Ph.D.
(§2) National Center for Advancing Translational Sciences (NCATS)
(§3) National Institute of Health (NIH), Rockville, MD
(§4) Target class profiling (TCP) is a chemical biology approach amenable to investigating understudied biological targets. TCP is achieved by developing a generalizable assay platform and applying it to screen a curated set of compound libraries against representative members of a target class. Small molecule methyltransferases (SMMTase) are a subclass of methyltransferase that act on metabolites to modulate signaling pathways, metabolize xenobiotics, or balance the available methyl pool. We screened four curated libraries totaling 27,574 unique compounds against the SMMTases nicotinamide N-methyltransferase (NNMT), phenylethanolamine N-methyltransferase (PNMT), histamine N-methyltransferase (HNMT), glycine N-methyltransferase (GNMT), catechol O-methyltransferase (COMT), and guanidinoacetate N-methyltransferase (GAMT). The data generated by this TCP can be leveraged for informed tool molecule development. For example, in the associated publication we identified a chemotype of HNMT-selective inhibitors. Additionally, we identified a putative SMMTase-selective inhibitor with potential as a tool molecule for studying broader methyltransferase biology.
(§5) High-through put screening assays were developed at the National Center for Advancing Translational Science (NCATS) for the enzymes NNMT, PNMT, HNMT, GNMT, COMT, and GAMT. Enzymatic activity was measured as a function of SAM cofactor conversion using the MTase Glo kit (Promega) for all enzymes. All assays were performed in 1536-well format with substrates and SAM concentrations at KM values. Enzyme concentration and assay timing were optimized for 10-20% SAM conversion. Initial screening of 27,574 compounds was done as single-point assays using the highest compound concentration (40 uM). […] These compounds were replated in 11-point dose response and assayed against NNMT, PNMT, HNMT, GNMT, COMT, GAMT, and a counter-assay. The IC50 and efficacy (maximal response) values were determined for each dose-response curve. These values are also accounted for in the area under the curve (AUC) values.
(§6) PROTOCOL TABLE (as described by Inglese J, Shamu CE and Guy RK. 2007)
(§7) SEQUENCE No. (e.g., 1, 2, 3, etc.); […] (e.g., Cells, Incubation, Reagent, etc.); VALUE; DESCRIPTION.
(§8) 1; Reagent; 2 uL; SMMTase Enzyme (2x) in reaction buffer, columns 1- 48.
(§9) 2; Reagent; 1 uL; SAM (4x) in reaction buffer, columns 1-48.
(§10) 3; Controls; 23 nL; DMSO in column 4; sinefungin in DMSO (0 uM - 40 uM) in 7-point 1:2 dilution series (n = 2) in column 2.
(§11) 4; Compounds; 23 nL; Columns 5-48.
(§12) 5; Reagent; 1 uL; Substrate (4x) in reaction buffer, columns 2-48.
(§13) 6; Time; 20-30 min; Incubation.
(§14) 7; Reagent; 1 uL; MTase-Glo reagent (5X), columns 1-48.
(§15) 8; Time; 30 min; Incubation.
(§16) 9; Reagent; 5 uL; MTase-Glo Detection reagent, columns 1-48.
(§17) 10; Time; 30 min; Incubation, luminescence evolution.
(§18) 11; Detection; Luminescence; ViewLux uHTS Microplate Imager (PerkinElmer).
(§19) NOTES (numbers refer to Sequence numbers above)
(§20) 1, 2, 5. White Medium Binding Greiner 1536-well plates (Cat #789175-F, Greiner Bio-One, Monroe, NC); Reaction buffer: 50 mM Tris, pH 8.0, 3 mM MgCl2, 1 mM EDTA, 50 mM NaCl, 1 mM DTT, and 0.1 mg/mL BSA. Evaporation was prevented by covering assay plates with metal lids containing holes to allow gas diffusion.
(§21) 1. Six SMMTase were profiled: HNMT, GNMT, PNMT, COMT, NNMT, GAMT
(§22) 5. The corresponding substrate was used for each enzyme: HNMT - 5.3 uM Histamine; GNMT - >500 uM Glycine; PNMT - 16.2 uM Norephinephrine; COMT - 13.7 uM Norephinephrine; NNMT - 3.8 uM Nicotinamide; GAMT - 2.5 uM Guanidinoacetate.6, 8, 10. Room temperature
(§23) 6. Final reaction conditions: 10 nM COMT, 5 uM SAM, 15 uM norepinephrine, 50 mM Tris, pH 8.0, 3 mM MgCl2, 1 mM EDTA, 50 mM NaCl, 1 mM DTT, and 0.1 mg/mL BSA; refer to tables 2 and S1 for specific timing.
8. […]

[2] = target: Glycine N-methyltransferase (Homo sapiens) (UniProt Q14749); details: purified enzyme, MTase-Glo SAH luminescence; measured here: GNMT inhibition; at 40 µM; stronger effect = lower value
Chain of Glycine N-methyltransferase (Homo sapiens) (Q14749 whole entry, looked up): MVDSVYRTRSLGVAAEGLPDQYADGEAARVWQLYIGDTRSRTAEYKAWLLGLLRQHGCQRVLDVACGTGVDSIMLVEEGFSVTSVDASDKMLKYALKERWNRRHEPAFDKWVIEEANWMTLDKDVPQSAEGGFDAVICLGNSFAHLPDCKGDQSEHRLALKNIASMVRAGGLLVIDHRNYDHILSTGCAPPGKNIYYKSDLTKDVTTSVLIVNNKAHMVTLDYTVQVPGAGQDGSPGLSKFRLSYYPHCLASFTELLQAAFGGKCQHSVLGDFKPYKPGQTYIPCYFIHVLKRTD
Description: as §1, §2, §3, §4, §5, §6, §7, §8, §9, §10, §11, §12, §13, §14, §15, §16, §17, §18, §19, §20, §21, §22, §23
8. […]

[3] = target: Guanidinoacetate N-methyltransferase (Homo sapiens) (UniProt Q14353); details: purified enzyme, MTase-Glo SAH luminescence; measured here: GAMT inhibition; at 40 µM; stronger effect = lower value
Description: as §1, §2, §3, §4, §5, §6, §7, §8, §9, §10, §11, §12, §13, §14, §15, §16, §17, §18, §19, §20, §21, §22, §23
8. […]

[4] = target: Histamine N-methyltransferase (Homo sapiens) (UniProt P50135); details: purified enzyme, MTase-Glo SAH luminescence; measured here: HNMT inhibition; at 40 µM; stronger effect = lower value
Chain of Histamine N-methyltransferase (Homo sapiens) (P50135 whole entry, looked up): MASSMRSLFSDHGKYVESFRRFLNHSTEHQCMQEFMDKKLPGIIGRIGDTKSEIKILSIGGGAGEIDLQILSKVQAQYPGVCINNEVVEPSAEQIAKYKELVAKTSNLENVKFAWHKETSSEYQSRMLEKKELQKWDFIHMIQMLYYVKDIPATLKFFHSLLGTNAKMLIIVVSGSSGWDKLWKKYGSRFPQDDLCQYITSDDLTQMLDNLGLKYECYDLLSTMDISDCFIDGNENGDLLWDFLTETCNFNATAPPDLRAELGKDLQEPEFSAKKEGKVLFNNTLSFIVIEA
Description: as §1, §2, §3, §4, §5, §6, §7, §8, §9, §10, §11, §12, §13, §14, §15, §16, §17, §18, §19, §20, §21, §22, §23
8. […]

[5] = target: Nicotinamide N-methyltransferase (Homo sapiens) (UniProt P40261); details: purified enzyme, MTase-Glo SAH luminescence; measured here: NNMT inhibition; at 40 µM; stronger effect = lower value
Chain of Nicotinamide N-methyltransferase (Homo sapiens) (P40261 whole entry, looked up): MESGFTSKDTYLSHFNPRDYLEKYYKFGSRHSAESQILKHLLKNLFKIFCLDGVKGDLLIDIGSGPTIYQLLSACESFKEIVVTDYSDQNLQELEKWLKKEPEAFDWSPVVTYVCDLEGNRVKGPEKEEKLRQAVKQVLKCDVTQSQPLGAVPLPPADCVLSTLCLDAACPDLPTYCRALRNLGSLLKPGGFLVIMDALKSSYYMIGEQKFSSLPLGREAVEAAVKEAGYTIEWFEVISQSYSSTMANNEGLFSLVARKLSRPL
Description: as §1, §2, §3, §4, §5, §6, §7, §8, §9, §10, §11, §12, §13, §14, §15, §16, §17, §18, §19, §20, §21, §22, §23
8. […]

[6] = target: Phenylethanolamine N-methyltransferase (Homo sapiens) (UniProt P11086); details: purified enzyme, MTase-Glo SAH luminescence; measured here: PNMT inhibition; at 40 µM; stronger effect = lower value
Chain of Phenylethanolamine N-methyltransferase (Homo sapiens) (P11086 whole entry, looked up): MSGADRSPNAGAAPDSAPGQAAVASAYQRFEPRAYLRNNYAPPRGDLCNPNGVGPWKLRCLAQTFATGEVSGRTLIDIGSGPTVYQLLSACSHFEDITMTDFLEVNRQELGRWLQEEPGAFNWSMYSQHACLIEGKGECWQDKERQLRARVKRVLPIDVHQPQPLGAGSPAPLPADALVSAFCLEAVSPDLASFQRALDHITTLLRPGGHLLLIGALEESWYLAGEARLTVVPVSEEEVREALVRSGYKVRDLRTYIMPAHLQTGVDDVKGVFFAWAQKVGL
Description: as §1, §2, §3, §4, §5, §6, §7, §8, §9, §10, §11, §12, §13, §14, §15, §16, §17, §18, §19, §20, §21, §22, §23
8. […]
On the % scale 0 is the no-effect control and ±100 the full control effect.

Row | SMILES | activity change, negative = inhibition [1] | activity change, negative = inhibition [2] | activity change, negative = inhibition [3] | activity change, negative = inhibition [4] | activity change, negative = inhibition [5] | activity change, negative = inhibition [6]
1 | COc1ccccc1NC(=O)CSc1nnc2[nH]c(=O)c(C(C)(C)C)nn12 | 9.13% (inactive) | 7.62% | 0% | 5.75% | -0.804% | -8.39%
2 | CCN(CC)CCCC(C)Nc1ccnc2cc(Cl)ccc12 (configuration not stated) | 5.5% (active) and -5.08% (active) | -0.101% and -1.02% | 6.48% and -3.06% | -64.7% and -54.2% | -4.26% and -11.8% | 6.95% and -8.55%
3 | CSc1cccc(CN(C)Cc2cc3n(n2)CCNC3)c1 | -0.225% (inactive) | -1.46% | -2.55% | -2.05% | -2.62% | -8.63%
4 | COC(=O)[C@]12C(=O)C(C)=C(O)[C@@]1(C)C(C)=CC1[C@@]34CC[C@@H](OC(C)=O)C(C)(C)C3[C@H](C[C@]12C)OC4=O (some centres not stated) | 5.51% (inactive) | 0% | 3.85% | 9.8% | -6.73% | 3.04%
5 | O=c1c2ccccc2n2c(=O)n(Cc3ccccc3)nc2n1Cc1ccc(F)cc1 | 6.23% (inactive) | 9.17% | 3.06% | 12.4% | 6.51% | 5.22%
6 | CCOC(=O)CC1(NC(=O)N2CCn3cccc3C2Cc2ccccc2)CCCCC1 (configuration not stated) | -25% (inactive) | -7.26% | -5.73% | -9.85% | -17.7% | -40.7%
7 | CCC(C)C(=O)OC1C(C)C2(O)C(C=C(CO)CC3(O)C(=O)C(C)=CC32)C2C(C)(C)C12OC(=O)C(C)C (configuration not stated) | -2.75% (inactive) | -4.22% | -5.2% | -3.1% | -15.7% | -0.901%
8 | CC1(C)CCC2(C(=O)OC3OC(COC4OC(CO)C(O)C(O)C4O)C(O)C(O)C3O)CCC3(C)C(=CCC4C5(C)CCC(O)C(C)(C(=O)O)C5CCC43C)C2C1O (configuration not stated) | -56.4% (active) | 0% | 5.96% | 11.8% | -7.28% | 4.84%
9 | COc1ccc(C(=O)N2CCN(C(=O)N3CC4CC(C3)[C@H]3CCCC(=O)N3C4)CC2)c(OC)n1 (some centres not stated) | 1.98% (inactive) | -0.248% | 0.955% | 0.52% | -3.64% | 0.052%
10 | CC1CCN(S(=O)(=O)c2ccc3c(ccn3CCC(=O)N3CCN(c4ccccn4)CC3)c2)CC1 | -2.75% (inactive) | -6.24% | -4.09% | -2.6% | -7.95% | -2.86%
11 | CCOC(=O)c1cc2n(n1)CC(C)(C(=O)NCc1ccccc1)N(CCCc1ccccc1)C2=O (configuration not stated) | -0.428% (inactive) | 1.98% | 0% | 4.53% | -4.41% | 0.451%
12 | CCN1CCN(C(=O)Cn2nc(C)c3sc(-c4ccccc4)nc3c2=O)CC1 | -3.83% (inactive) | -9.13% | -4.75% | -2.34% | -11.6% | -11%
